{
  "source": "PubChem BioAssay AID1508600",
  "about": "(Functional Genomics Laboratory (NCATS/FGL), 2020)",
  "note": "Screen size: about 53,000 sequences; about 3,700 (7%) were called active. The entries come from a sample that favours actives as a whole. Unmarked numbers belong to inactive results.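 Rule for the calls: active = gene knockdowns whose robust z-score for IL-1 alpha signal is at least 2 or at most -2, so actives lie on both sides; inactive = the rest.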",
  "data": [
    {"assay": "Components of the Cytosolic LPS Sensing Pathway: Gene Identification via Genome-wide siRNA Screen;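 note: robust z of the log signal after scaling to non-targeting control siRNA wells of the plate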", "settings": "RAW264.7 macrophages, IL-1a HTRF, actives lie on both sides, screened at 100 nM (by protocol), cells primed 5 h with Pam3CSK4 first", "outline": "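Mouse macrophage line RAW264.7 is transfected with siRNA (100 nM final), grown 48h, primed with TLR ligand Pam3CSK4 5 h and given intracellular LipidA 24 h. IL-1a in supernatant is read by HTRF and viability by luminescence.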", "values": [
      {"sequence": "CCUCUGUUAUGGUAAUUCUTT against Olfr1323", "z-score": -0.371},
      {"sequence": "GGAGCAGGAGAAAAUUUUGTT against Olfr437", "z-score": -0.0124},
      {"sequence": "GGCUUUUUUGCCAUUGCUATT against Wnt9b", "z-score": 0.19},
      {"sequence": "GCGUGGUUUCUGAAUACAUTT against Nt5e", "z-score": "6.67 (active)"},
      {"sequence": "CGAGUAUCCCGUCAAGUUGTT against 6820408C15Rik", "z-score": -0.699},
      {"sequence": "GCAUGAUCUCAGGUGUUUGTT against Timm13", "z-score": -1.54},
      {"sequence": "GGUGGUAAUUUUUCUCAGATT against Agxt2", "z-score": -1.74},
      {"sequence": "GGAAGACAGGGACAAUACCTT against Car15", "z-score": "-2.36 (active)"},
      {"sequence": "GGGACCGUCUUAAACAUCUTT against Rsl1d1", "z-score": "2.92 (active)"},
      {"sequence": "GGAACUUAAGACUUUCAAGTT against Abcf2", "z-score": 0.904},
      {"sequence": "GGCAAGUUGACCGUGUUUUTT against Dtnb", "z-score": -0.307},
      {"sequence": "GCAAGGACCAAAUUACAUATT against Itgb3bp", "z-score": "2.45 (active)"},
      {"sequence": "CCAUAGACUAUUAUCCUUATT against Uhrf1bp1l", "z-score": -0.282},
      {"sequence": "CCAAUUACGGAGAUUGGAATT against Tspan6", "z-score": -0.803},
      {"sequence": "GGUUGUAAUAGCCUUAGCCTT against Rassf8", "z-score": "-2.87 (active)"},
      {"sequence": "CCGUUACCUUUUAAGCCUGTT against Socs6", "z-score": -1.2},
      {"sequence": "GGAAUAAGGCGAGUUGGAATT against Serbp1", "z-score": 0.493},
      {"sequence": "GGAAGUAUUUCACAUGUGATT against Dctn1", "z-score": -0.299},
      {"sequence": "GCUUCGAUACCUUCAAACCTT against Stom", "z-score": "-3.7 (active)"},
      {"sequence": "GCCUGAGAUCGUGAACACUTT against Ccdc159", "z-score": -0.0179},
      {"sequence": "GCGAUUACUACUUGAAACUTT against Fa2h", "z-score": -0.384},
      {"sequence": "GCAAUGGUUGAAGAAAUUUTT against Tnip3", "z-score": 0.69},
      {"sequence": "GCUGUUACCCUUAUGCAGCTT against Supt7l", "z-score": 0.486},
      {"sequence": "CGGGAUCUAUCCACUGAUGTT against Nrbp2", "z-score": -0.983},
      {"sequence": "CCUAAUACCUUCAGUGUUCTT against Ptcd3", "z-score": 0.865},
      {"sequence": "GGCUGUUACAUUCUAUAUUTT against Kif5c", "z-score": -0.13},
      {"sequence": "GCACUGGAAUGUCAUCUCGTT against Casp3", "z-score": "2.9 (active)"},
      {"sequence": "GGAGUGAUGUCCAUACUGGTT against Leap2", "z-score": "-2.57 (active)"},
      {"sequence": "CCAUUUAAGUGUGUGUUAATT against Rbmx", "z-score": 0.475},
      {"sequence": "GUCCCUGAACCUGUGGUAUTT against Emp3", "z-score": 1.26},
      {"sequence": "CCCAAAUUGAUCCUAGCCUTT against Prkar1b", "z-score": 0.307},
      {"sequence": "GAUGGUCAUUGAUGUCCUUTT against Rps24", "z-score": -0.694},
      {"sequence": "GAGUAGGAAUUAGAAUGAUTT against Tmem47", "z-score": -0.00808},
      {"sequence": "CCUGGUAUCCAAGAGGAAGTT against Myt1", "z-score": "2.52 (active)"},
      {"sequence": "GGUGGAGAGAAAGAGAAAATT against Mcm8", "z-score": 0.767},
      {"sequence": "GGUGAUGAAGAGGUUCCCUTT against Fzd4", "z-score": -0.868},
      {"sequence": "GGAGUUUGCCAGUGAAUUUTT against Ptpn22", "z-score": -0.603},
      {"sequence": "GGAUCUGGAGAAGAUGAUGTT against Ret", "z-score": -0.822},
      {"sequence": "GGAAAUGCCAUUUGAUUUGTT against Rfpl4", "z-score": 0.599},
      {"sequence": "GGAGCCCAAAAAGAAGAAATT against Mrpl48", "z-score": 0.43},
      {"sequence": "GGACAGAGCAUCACAGAAGTT against Tmem154", "z-score": "-2.33 (active)"},
      {"sequence": "GGGUGUGAAAGUCAAUAAATT against 4930591A17Rik", "z-score": 1.02},
      {"sequence": "GGCCCAUUUUGGUGUGCAUTT against Hyal3", "z-score": "-2 (active)"},
      {"sequence": "GGGUGUGAGGGAUUUCAUCTT against Ndufa2", "z-score": "2.22 (active)"},
      {"sequence": "GGGAUCCCUUCUGGAAAAGTT against Dmrtc2", "z-score": 0.581},
      {"sequence": "GGACUCAGAAGUGAACAUATT against Spata7", "z-score": -0.916},
      {"sequence": "GCACUUUAAGAUCAACCGGTT against Bcar3", "z-score": 0.521},
      {"sequence": "GCAUAUGAUGGUCCUUACCTT against Cox6b1", "z-score": 0.019},
      {"sequence": "CCUAAAAAGAGGAAAAGGGTT against Psg29", "z-score": -0.254},
      {"sequence": "GGUUGUAAGGAACUCUUGGTT against Slc22a29", "z-score": -0.628},
      {"sequence": "GGUGGCUUUAGGGAACAUUTT against Dctn3", "z-score": 0.369},
      {"sequence": "GGAAAGUUCUAAUGUUCAUTT against Sumo1", "z-score": 1.55},
      {"sequence": "GCUAAGUUCCAAGGCGACCTT against Serpinh1", "z-score": "2.77 (active)"},
      {"sequence": "GGCACCAUAGAUGUUUGAGTT against Cyp4f16", "z-score": -1.34},
      {"sequence": "CCUCAUCAAUCAGCCUAUGTT against Olfr1178", "z-score": -1.83},
      {"sequence": "CCAUGUGUCAAACUACCGGTT against Rbmx2", "z-score": "7.02 (active)"},
      {"sequence": "GGUUGAAAAUGGAAGAGUATT against Mbnl2", "z-score": "-2.27 (active)"},
      {"sequence": "GGAAUAAAGAAUGGUAUACTT against Zfp280d", "z-score": -0.0544},
      {"sequence": "GGCAACUGGAGAUGUGUGUTT against Lpgat1", "z-score": -0.361},
      {"sequence": "GGGACUUUAAAAAAGACUCTT against Olfr1366", "z-score": "2.1 (active)"},
      {"sequence": "CCCUGCUGUCGUUUUGACUTT against Senp3", "z-score": -0.122},
      {"sequence": "GGUUUUGGACCAGAUGAGCTT against Abi3", "z-score": 0.0276},
      {"sequence": "GGGACACUACCCUGAUGAUTT against Vmn1r205", "z-score": "-2.05 (active)"},
      {"sequence": "GGGUUCAUUUCUCAAAAUUTT against Nol7", "z-score": -0.831},
      {"sequence": "GGAAAGAAGAAAUGAGAAGTT against Gm9871", "z-score": -1.57},
      {"sequence": "GGACUAUAUGAGAUAAACUTT against Pask", "z-score": 0.371},
      {"sequence": "GCCCAAAGAUGACAUCGUATT against Gars", "z-score": 1.74},
      {"sequence": "GGAGAGGAUGCAUGUAAAATT against Fbxl22", "z-score": -1.19},
      {"sequence": "GGGACUGGAUCCUUGAUAUTT against Ebi3", "z-score": 0.677},
      {"sequence": "GGAGACUGCUAUAUUGGCUTT against 1700092C17Rik", "z-score": -0.147},
      {"sequence": "GCAUCAGAGGGAUUUCACUTT against Slc35d3", "z-score": "-2.68 (active)"},
      {"sequence": "GCACGAAGAACCACACAAGTT against Sp110", "z-score": "2.37 (active)"},
      {"sequence": "GGUCAGGUUGAGGACAUAATT against Vwa1", "z-score": 1.28},
      {"sequence": "GGGUUGUCUUCAUCUACUUTT against Crhr1", "z-score": "3.47 (active)"},
      {"sequence": "CCAGGACUUACUCAGUAAUTT against Setd6", "z-score": -0.72},
      {"sequence": "CCUAUGUGUACUUCAUCCUTT against Elovl1", "z-score": "2.93 (active)"},
      {"sequence": "GGAUGACUGAAUGAUGGGATT against Tcl1b5", "z-score": "-2.15 (active)"},
      {"sequence": "GGAUACCAUCAUUGAUGUCTT against Dmap1", "z-score": "-2.29 (active)"},
      {"sequence": "GGACGACAGGAACUGGCAATT against Fbxo9", "z-score": 0.615},
      {"sequence": "GGUAGAGACCGCAUAGAAATT against Aqp8", "z-score": 2},
      {"sequence": "GGACAUUCUUUAAGAAGAUTT against Tjp3", "z-score": -0.584},
      {"sequence": "GGUUUUGUACUUUCAUAGATT against Fam111a", "z-score": 0.523},
      {"sequence": "GCACUUUGACAUUUUGGUATT against Arl4c", "z-score": -0.0352},
      {"sequence": "CCAUGGACUUUCUCGAAGATT against Ceacam11", "z-score": 0.612},
      {"sequence": "GCACAUGCCAUACAACCAUTT against Fads1", "z-score": 0.655},
      {"sequence": "GGAGAUAAUCCUGAAUGGCTT against Hsd3b6", "z-score": -1.18},
      {"sequence": "GGCAGUAGCCUUGUCUGUCTT against Prrx2", "z-score": -1.42},
      {"sequence": "GGGACCACCUUGAACACUATT against Slc52a3", "z-score": 1.81},
      {"sequence": "GAGCCAUAUACCUCGUCCUTT against Mier2", "z-score": -0.531},
      {"sequence": "GCACAGUUGGCAACCUUUATT against S100a9", "z-score": -0.029},
      {"sequence": "GCCGUUCAUUUCAACCGUGTT against Wdr5", "z-score": -0.0339},
      {"sequence": "GGCCUGAAGGGAAAGAUUUTT against Rbbp4", "z-score": -0.721},
      {"sequence": "GGCAGUGCUGGCAACAAAUTT against Hsd3b5", "z-score": -0.884},
      {"sequence": "GCUAGGAGCUAGGAAUCCGTT against Pdzd3", "z-score": -0.682},
      {"sequence": "GGACAGAGCGUGCACUAGATT against Slc66a1", "z-score": -1.32},
      {"sequence": "CCAUUUAAUCCAUAUUUCCTT against Gnao1", "z-score": "-2.05 (active)"},
      {"sequence": "GCAAGGUGACAUCAGAAGUTT against Flot2", "z-score": -0.709},
      {"sequence": "GGAUACUCUCAGGACGUGATT against Ncbp2", "z-score": "-2 (active)"},
      {"sequence": "GGAGGCUGCAAUAGAGGAGTT against Defa20", "z-score": 1.23},
      {"sequence": "GGACCAUAAAGUGUUACUATT against Tnrc6b", "z-score": 0.526},
      {"sequence": "CCGUUUUGAACCAUAAAAATT against Zfp7", "z-score": -0.873},
      {"sequence": "GCAGAGGGCAACUCGUAAGTT against Gm6034", "z-score": -0.843},
      {"sequence": "GGGCAAAAUAUGAAAUACATT against Pate6", "z-score": "2.92 (active)"},
      {"sequence": "GGACAAGUACGGAAAGCCCTT against Hdgfl2", "z-score": 0.196},
      {"sequence": "CCAGAAACCAAUCUUUCUUTT against Serpinb1a", "z-score": -0.0285},
      {"sequence": "GCUGACUGCCAAGGAUUUUTT against Ogn", "z-score": -0.135},
      {"sequence": "GAAGGACACCCUUAUAUUUTT against Olfr1216", "z-score": 0.892},
      {"sequence": "GGAGGAAGACACUCCCUCUTT against Atf4", "z-score": -0.778}
    ]}
  ]
}
